Experimental data: PubChem BioAssay (Tox21)
“And” between values parts separate entries of the source, which are not always exact repeats. Equal values may be shown once. Inconclusive results are not listed. More than one record can exist for a structure, and the calls need not agree. The source made the active and inactive calls. Unless noted, calls come from the whole dose curve; as a rule, active = well fitted curve in the direction sought with a large enough effect in the repeat runs; inconclusive = weak or mixed curves; inactive = no such curve, though single readings can be large; an effect the other way counts as inactive or inconclusive.

Tests used:
[1] = biological target: Estrogen receptor (Homo sapiens) (UniProt P03372); test: qHTS assay to identify small molecule antagonists of the estrogen receptor alpha (ER-alpha) signaling pathway (AID 743069; active = well fitted curve in the direction sought with a large enough effect in the signal ratio in the repeat runs, not every such curve was filed as active; the % refers to the signal ratio)
Chain of Estrogen receptor (Homo sapiens) (P03372 whole entry, looked up): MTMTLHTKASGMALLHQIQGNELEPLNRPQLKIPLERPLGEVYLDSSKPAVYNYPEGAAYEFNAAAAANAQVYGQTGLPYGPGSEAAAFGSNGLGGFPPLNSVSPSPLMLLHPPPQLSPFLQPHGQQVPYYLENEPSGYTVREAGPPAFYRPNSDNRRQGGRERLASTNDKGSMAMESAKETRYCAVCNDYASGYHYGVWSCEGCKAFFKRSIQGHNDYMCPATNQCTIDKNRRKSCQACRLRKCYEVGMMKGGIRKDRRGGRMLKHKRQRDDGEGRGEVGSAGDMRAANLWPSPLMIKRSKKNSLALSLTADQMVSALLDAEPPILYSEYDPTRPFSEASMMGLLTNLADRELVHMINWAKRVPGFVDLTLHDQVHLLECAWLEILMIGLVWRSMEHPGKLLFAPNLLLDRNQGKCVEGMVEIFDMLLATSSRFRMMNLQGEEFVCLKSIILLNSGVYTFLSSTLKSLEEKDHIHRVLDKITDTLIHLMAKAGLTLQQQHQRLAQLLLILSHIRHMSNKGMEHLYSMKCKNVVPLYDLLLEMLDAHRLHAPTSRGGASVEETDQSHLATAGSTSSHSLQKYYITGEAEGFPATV
In short: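 Compound effects are measured against 17beta-estradiol stimulation in HEK293 cells with a UAS-controlled beta-lactamase reporter for ER-alpha. Exposure lasts 18 hr at 37C; LiveBLAzer B/G FRET substrate follows for 2 hr at room temperature.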

[2] = qHTS assay to identify small molecule antagonists of the estrogen receptor alpha (ER-alpha) signaling pathway - cell viability counter screen (AID 743074; calls by dose curve;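 note: HEK293 cells carrying ER-alpha-UAS-bla reporter stimulated with 17beta-estradiol; nearly all actives have a fitted effect of over 45% in size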; note: potency is the fitted concentration of half-maximal effect)
[3] = biological target: Estrogen receptor (Homo sapiens) (UniProt P03372); test: qHTS assay to identify small molecule agonists of the estrogen receptor alpha (ER-alpha) signaling pathway (AID 743075; calls by dose curve)
[4] = biological target: Estrogen receptor (Homo sapiens) (UniProt P03372); test: qHTS assay to identify small molecule agonists of the estrogen receptor alpha (ER-alpha) signaling pathway using the BG1 cell line (AID 743079); note: nearly all actives have a fitted effect of over 20% in size; note: potency is the fitted concentration of half-maximal effect
[5] = qHTS assay to identify small molecule antagonists of the estrogen receptor alpha (ER-alpha) signaling pathway using the BG1 cell line (AID 743080; calls by dose curve;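 note: BG1 cells stimulated with 17beta-estradiol alongside compound; series mostly up to about 70 µM; nearly all actives have a fitted effect of over 25% in size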)
In short: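 Luciferase inhibition measured with ONE-Glo after 30 min at RT in BG1Luc4E2 cells given test compounds and 17beta-estradiol for 21.5 h at 37 C; CellTiter-Fluor viability read in the same wells beforehand.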

[6] = qHTS assay to identify small molecule antagonists of the estrogen receptor alpha (ER-alpha) signaling pathway using the BG1 cell line - cell viability counter screen (AID 743081);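 note: compound given together with 17beta-estradiol as the ER stimulus; nearly all actives have a fitted effect of over 45% in size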; note: potency is the fitted concentration of half-maximal effect
Aromatase (Homo sapiens) = Aromatase (Homo sapiens) (UniProt P11511); test: qHTS assay to identify aromatase inhibitors (AID 743083); note: nearly all actives have a fitted effect of over 55% in size; note: potency is the fitted concentration of half-maximal effect
Chain of Aromatase (Homo sapiens) (P11511 whole entry, looked up): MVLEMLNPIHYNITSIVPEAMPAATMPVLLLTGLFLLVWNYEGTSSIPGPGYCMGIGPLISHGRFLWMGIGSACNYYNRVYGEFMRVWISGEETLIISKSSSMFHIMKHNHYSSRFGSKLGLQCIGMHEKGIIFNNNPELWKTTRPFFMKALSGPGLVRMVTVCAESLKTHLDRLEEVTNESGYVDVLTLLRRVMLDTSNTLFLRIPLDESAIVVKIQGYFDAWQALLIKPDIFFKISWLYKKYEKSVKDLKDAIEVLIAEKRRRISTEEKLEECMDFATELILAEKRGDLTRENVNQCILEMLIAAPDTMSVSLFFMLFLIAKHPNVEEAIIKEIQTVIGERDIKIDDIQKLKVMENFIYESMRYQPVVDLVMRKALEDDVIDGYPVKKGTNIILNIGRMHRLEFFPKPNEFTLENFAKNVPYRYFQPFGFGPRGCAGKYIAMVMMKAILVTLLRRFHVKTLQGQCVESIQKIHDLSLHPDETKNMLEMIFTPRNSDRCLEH

[7] = qHTS assay to identify aromatase inhibitors - cell viability counter screen (AID 743084);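 note: cells stimulated with testosterone during compound exposure; nearly all actives have a fitted effect of over 55% in size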
[8] = biological target: Aryl hydrocarbon receptor (Homo sapiens) (UniProt P35869); test: qHTS assay to identify small molecule that activate the aryl hydrocarbon receptor (AhR) signaling pathway (AID 743085); note: nearly all actives have a fitted effect of over 15% in size; note: potency is the fitted concentration of half-maximal effect;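 for activation: HG2L7.5c1 human HepG2 liver cells with stably integrated DRE-driven firefly reporter; series mostly up to about 70 µM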
Chain of Aryl hydrocarbon receptor (Homo sapiens) (P35869 whole entry, looked up): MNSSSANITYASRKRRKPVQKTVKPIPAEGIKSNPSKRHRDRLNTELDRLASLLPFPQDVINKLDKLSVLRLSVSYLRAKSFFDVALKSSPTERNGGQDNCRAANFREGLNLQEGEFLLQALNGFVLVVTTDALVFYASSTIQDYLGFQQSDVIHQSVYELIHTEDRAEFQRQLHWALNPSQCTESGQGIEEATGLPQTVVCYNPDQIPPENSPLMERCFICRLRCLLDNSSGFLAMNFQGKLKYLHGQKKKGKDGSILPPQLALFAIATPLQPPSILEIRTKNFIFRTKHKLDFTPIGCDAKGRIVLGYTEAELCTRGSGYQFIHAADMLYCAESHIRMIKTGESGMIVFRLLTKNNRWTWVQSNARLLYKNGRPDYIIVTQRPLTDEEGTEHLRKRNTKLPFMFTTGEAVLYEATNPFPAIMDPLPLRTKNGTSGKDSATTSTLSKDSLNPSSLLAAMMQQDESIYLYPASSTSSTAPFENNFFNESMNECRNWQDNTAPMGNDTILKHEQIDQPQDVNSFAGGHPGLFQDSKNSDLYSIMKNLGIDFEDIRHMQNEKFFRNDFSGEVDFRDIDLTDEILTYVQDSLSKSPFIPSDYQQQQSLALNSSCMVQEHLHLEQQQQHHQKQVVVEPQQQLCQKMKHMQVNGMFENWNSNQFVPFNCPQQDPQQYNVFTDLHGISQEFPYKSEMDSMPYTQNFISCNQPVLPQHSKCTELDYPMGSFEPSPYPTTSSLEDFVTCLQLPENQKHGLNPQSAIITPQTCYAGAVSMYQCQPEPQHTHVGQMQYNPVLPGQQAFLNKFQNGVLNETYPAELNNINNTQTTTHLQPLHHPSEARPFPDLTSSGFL
In short: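 Cell line HG2L7.5c1 (human hepatoma, 20× DRE-luc). Plated, 5 h 37C, compound/DMSO added, 24 h 37C. CellTiter-Fluor 30 min 37C → fluorescence; then ONE-Glo 30 min RT → luminescence.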

[9] = qHTS assay to identify small molecule that activate the aryl hydrocarbon receptor (AhR) signaling pathway - cell viability counter screen (AID 743086); note: nearly all actives have a fitted effect of over 45% in size; note: potency is the fitted concentration of half-maximal effect
In short: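 Cytotoxicity counter screen: CellTiter-Fluor signal (30 min, 37 C) in 4000 HepG2 cells/well carrying the DRE-luciferase reporter, following 24 h compound exposure at 37 C.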

[10] = biological target: Peroxisome proliferator-activated receptor gamma (Homo sapiens) (UniProt P37231); test: qHTS assay to identify small molecule agonists of the peroxisome proliferator-activated receptor gamma (PPARg) signaling pathway (AID 743094; active = well fitted activation curve with a large enough effect in the signal ratio in the repeat runs, not every such curve was filed as active; the % refers to the signal ratio)
Chain of Peroxisome proliferator-activated receptor gamma (Homo sapiens) (P37231 whole entry, looked up): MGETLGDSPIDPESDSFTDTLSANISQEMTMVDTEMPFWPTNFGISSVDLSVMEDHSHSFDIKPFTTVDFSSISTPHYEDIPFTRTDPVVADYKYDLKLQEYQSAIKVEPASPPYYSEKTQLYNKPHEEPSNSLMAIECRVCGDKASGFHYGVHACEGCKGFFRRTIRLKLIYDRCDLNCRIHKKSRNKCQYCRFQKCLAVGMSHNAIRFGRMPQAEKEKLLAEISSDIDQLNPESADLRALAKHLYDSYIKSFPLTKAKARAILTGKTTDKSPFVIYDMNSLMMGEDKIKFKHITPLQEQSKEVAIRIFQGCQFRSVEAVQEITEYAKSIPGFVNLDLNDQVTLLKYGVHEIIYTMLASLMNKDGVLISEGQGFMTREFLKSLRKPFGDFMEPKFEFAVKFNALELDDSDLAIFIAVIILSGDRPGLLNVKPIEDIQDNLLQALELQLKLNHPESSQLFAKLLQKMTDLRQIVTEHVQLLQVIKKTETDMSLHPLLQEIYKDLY
In short: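 Quantitative HTS agonist mode: stable HEK293H line with UAS-beta-lactamase reporter under PPARg control, 17 h compound exposure at 37C, fluorescence after 1 h FRET substrate loading at room temperature.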

[11] = biological target: Peroxisome proliferator-activated receptor gamma (Homo sapiens) (UniProt P37231); test: qHTS assay to identify small molecule antagonists of the peroxisome proliferator-activated receptor gamma (PPARg) signaling pathway (AID 743191; calls by dose curve; note: nearly all actives have a fitted effect of over 30% in size; note: potency is the fitted concentration of half-maximal effect)
In short: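 Beta-lactamase reporter under UAS control in HEK293H PPARg-bla cells; compound treatment 17 h at 37C. Read-out: fluorescence intensity after 1 h room-temperature incubation with LiveBLAzer B/G FRET substrate.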

[12] = qHTS assay to identify small molecule antagonists of the peroxisome proliferator-activated receptor gamma (PPARg) signaling pathway - cell viability counter screen (AID 743194); note: nearly all actives have a fitted effect of over 55% in size
In short: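 Viability was measured as CellTiter-Glo luminescence in GeneBLAzer PPARg UAS-bla HEK293H cells. These cells had been exposed 17 h at 37 C to compounds together with rosiglitazone at 50 nM final, with the beta-lactamase readout taken in the same wells.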

[13] = qHTS assay for small molecule agonists of the antioxidant response element (ARE) signaling pathway (AID 743202; active = well fitted activation curve with a large enough effect in the signal ratio in the repeat runs, not every such curve was filed as active; the % refers to the signal ratio; note: potency is the fitted concentration of half-maximal effect)
In short: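 An ARE-responsive beta-lactamase gene stably integrated in HepG2 cells serves as reporter. After 5 h plating and 16 h compound incubation at 37 C, fluorescence of the B/G FRET substrate was measured.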

[14] = qHTS assay for small molecule agonists of the antioxidant response element (ARE) signaling pathway - cell viability counter screen (AID 743203; calls by dose curve; note: nearly all actives have a fitted effect of over 55% in size; note: potency is the fitted concentration of half-maximal effect)
In short: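 Seeded at 2,000 cells/well, ARE-bla HepG2 cells were incubated 5 hrs before compound addition. After 16 hrs of treatment at 37C with 5% CO2, CellTiter-Glo reagent was added and luminescence read 30 min later.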

[15] = qHTS assay for small molecule activators of the heat shock response signaling pathway - cell viability counter screen (AID 743209); note: nearly all actives have a fitted effect of over 50% in size; note: potency is the fitted concentration of half-maximal effect
In short: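 First, HSE-bla HeLa cells were seeded at 1500 cells/well and kept overnight at 37 C. Next, compounds were pinned in and incubated 5 h. After the FRET substrate step, CellTiter-Glo was added and luminescence read 30 min later.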

[16] = qHTS assay to identify small molecule agonists of the peroxisome proliferator-activated receptor delta (PPARd) signaling pathway - cell viability counter screen (AID 743211); note: nearly all actives have a fitted effect of over 55% in size; note: potency is the fitted concentration of half-maximal effect
In short: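 HEK293H PPARd-bla, 3000 cells/well; 5 h preincubation 37C/5% CO2; cpd in DMSO, 17 h 37C; B/G FRET substrate 2 h RT; CellTiter-Glo 30 min RT, luminescence.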

[17] = biological target: Peroxisome proliferator-activated receptor delta (Homo sapiens) (UniProt Q03181); test: qHTS assay to identify small molecule agonists of the peroxisome proliferator-activated receptor delta (PPARd) signaling pathway (AID 743212; calls by dose curve)
Chain of Peroxisome proliferator-activated receptor delta (Homo sapiens) (Q03181 whole entry, looked up): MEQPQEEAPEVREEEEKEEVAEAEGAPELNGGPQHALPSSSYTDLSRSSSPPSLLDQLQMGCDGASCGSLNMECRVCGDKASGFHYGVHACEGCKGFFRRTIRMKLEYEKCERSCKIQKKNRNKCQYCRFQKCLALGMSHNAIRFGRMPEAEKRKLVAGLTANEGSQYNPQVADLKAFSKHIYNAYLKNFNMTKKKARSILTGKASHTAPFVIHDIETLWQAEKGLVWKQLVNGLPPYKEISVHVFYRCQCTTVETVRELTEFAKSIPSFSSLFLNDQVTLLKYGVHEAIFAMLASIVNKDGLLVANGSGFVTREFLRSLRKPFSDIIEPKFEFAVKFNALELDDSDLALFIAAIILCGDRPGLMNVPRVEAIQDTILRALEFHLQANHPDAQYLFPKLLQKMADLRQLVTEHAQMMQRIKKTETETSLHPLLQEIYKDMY
In short: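 HEK293H UAS-bla reporter cells, human PPARd system; compounds delivered in DMSO after 5 h plating, then at 37 C. Beta-lactamase FRET read, 2 h RT substrate step.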

[18] = qHTS assay for small molecule activators of the heat shock response signaling pathway (AID 743210; active = well fitted activation curve with a large enough effect in the signal ratio in the repeat runs, with a control signal flat, not every such curve was filed as active; the % refers to the signal ratio;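 note: HeLa cells with beta-lactamase reporter driven by heat shock elements; series mostly up to about 63 µM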)
In short: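 In HSE-bla HeLa cells, 5 h compound incubation (37 C) precedes addition of LiveBLAzer B/G substrate; after 2.5 h at room temperature, fluorescence intensity indicates reporter induction.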

[19] = system: thyroid hormone receptor (rat, GH3 cells); test: qHTS assay to identify small molecule agonists of the thyroid receptor (TR) signaling pathway (AID 743066; calls by dose curve)

Measured: Potency

CCCCCCOC(C)=O
not listed: [18] | [19]
inactive: all other assays above

CCOC(=O)/C=C\C(=O)OCC
not listed: [19]
inactive: all other assays above

CC1=C(CC(=O)O)c2cc(F)ccc2/C1=C\c1ccc(S(C)=O)cc1 (stereo not given)
active: [8] 13.3 µM and 24.3 µM
not listed: [1] | [3] | [4] | [5] | [11] | [13] | [17]
inactive: all other assays above

CCCCCC/C=C/CCCCCCCC(=O)O
30.7 µM (active) and inactive: [4]
not listed: [11] | [19]
inactive: all other assays above

S=c1nc[nH]c2nc[nH]c12
inactive and 23.7 µM (active): [8]
active: [13] 4.74 µM and 7.5 µM | [14] 0.842 µM | [16] 23.9 µM
not listed: [1] | [2] | [5] | [10] | [11] | [12]
inactive: all other assays above

CCCCCCCCCCC=CC1CC(=O)OC1=O (stereo not given)
inactive: [19] | [2] | [6] | [9] | [12] | [14] | [15] | [18] | [16] | [17]

NC(=O)NNc1ccccc1
not listed: [1] | [3] | [4] | [5] | [10] | [11] | [17]
inactive: all other assays above

CC(C)n1c(/C=C/[C@@H](O)C[C@@H](O)CC(=O)O)c(-c2ccc(F)cc2)c2ccccc21
active: [8] 15 µM
not listed: [1] | [3] | [4] | [5] | Aromatase (Homo sapiens) | [10] | [11] | [17]
inactive: all other assays above

CCCCNC(N)=O
not listed: [1] | [3] | [4] | [5] | [8]
inactive: all other assays above

O=C1O[C@H](CO)[C@@H](O)[C@H](O)[C@H]1O
not listed: [19]
inactive: all other assays above

CS(=O)(=O)Nc1ccc([N+](=O)[O-])cc1Oc1ccccc1
not listed: [1] | [3] | [4] | [5] | [10] | [11] | [13] | [17]
inactive: all other assays above

Cc1cc(NS(=O)(=O)c2ccc(N)cc2)no1
inactive: [19] | [2] | [6] | [7] | [9] | [12] | [13] | [14] | [15] | [18] | [16]

CC(=O)CCc1ccccc1
not listed: [1] | [3] | [4] | [5] | [8] | [17]
inactive: all other assays above

CCCCC(CC)COC(=O)CCCCCCCC(=O)OCC(CC)CCCC (stereo not given)
inactive: [19] | [2] | [6] | [9] | [12] | [13] | [14] | [15] | [18] | [16] | [17]

O=C1N=C(O)CN1/N=C/c1ccc(-c2ccc([N+](=O)[O-])cc2)o1
inactive and 48.6 µM (active): [9]
inactive: [19] | [2] | Aromatase (Homo sapiens) | [7] | [12] | [13] | [14] | [15] | [18] | [16]
active: [6] 48.6 µM

OCC1CCCO1 (stereo not given)
not listed: [19]
inactive: all other assays above

Cc1cc(Cc2ccc(N)c(C)c2)ccc1N
inactive: [19] | [2] | [6] | [9] | [12] | [13] | [14] | [15] | [18] | [16]

C/C=C(C)/C=C/C=C(C)C
active: [13] 60.4 µM
not listed: [1] | [3] | [4] | [5] | [11] | [17] | [18]
inactive: all other assays above

Cc1cc(O)cc(C)c1Cl
not listed: [1] | [3] | [4] | [5] | [8]
inactive: all other assays above

CCCCCCCCCCCCN
inactive and 19.5 µM (active): [16]
inactive and 54.9 µM (active): [2]
inactive: [19] | [6] | [8] | [9] | [10] | [13] | [17]
inactive and 24.3 µM (active): [14]
active: Aromatase (Homo sapiens) 61.1 µM
inactive and 43.6 µM (active): [15]

O=C(O)c1ccc([N+](=O)[O-])cc1
not listed: [1] | [3] | [4] | [5] | [10] | [11]
inactive: all other assays above

CCC(=O)O
not listed: [19]
inactive: all other assays above

CC(C)NCC(O)COc1cccc2ccccc12 (stereo not given)
not listed: [1] | [3] | [4] | [5] | [10] | [11] | [13] | [17]
inactive: all other assays above

C[C@@H]1O[C@@H](OC[C@H]2O[C@@H](Oc3c(-c4ccc(O)c(O)c4)oc4cc(O)cc(O)c4c3=O)[C@H](O)[C@@H](O)[C@@H]2O)[C@H](O)[C@H](O)[C@H]1O
not listed: [1] | [3] | [4] | [5] | [10] | [11] | [13]
inactive: all other assays above

CNC[C@H](O)[C@@H](O)[C@H](O)[C@H](O)CO
inactive: [19] | [2] | [6] | [9] | [12] | [13] | [14] | [15] | [18] | [16] | [17]

OCC#CCO
not listed: [1] | [2] | [3] | [4] | [5] | [17]
inactive: all other assays above

O=c1c(-c2ccc(O)cc2)coc2cc(O)ccc12
inactive: [1] | [6] | Aromatase (Homo sapiens) | [7] | [9] | [10] | [12] | [15] | [18] | [16] | [17]

NCCNCCNCCNCCN
not listed: [1] | [3] | [4] | [5] | [11] | [13]
inactive: all other assays above

O=C(O)c1cc(-c2ccccc2)nc2ccccc12
active: [8] 58.4 µM
not listed: [1] | [3] | [4] | [5] | [10]
inactive: all other assays above

CCCCCCCCCC(=O)O
active: [11] 30.9 µM
not listed: [1] | [3] | [4] | [5] | [8] | [10] | [17]
inactive: all other assays above

C[C@@H](O)[C@H]1C(=O)N2C(C(=O)O)=C(S[C@@H]3CN[C@H](C(=O)N(C)C)C3)[C@H](C)[C@H]12
not listed: [1] | [3] | [4] | [5] | [8] | [17]
inactive: all other assays above
